Here are results for 31 compounds from PubChem BioAssay (NCATS).

Results filed as inconclusive are left out. A number with no mark means an inactive call. Calls of active or inactive are those of the source. Calls follow the shape of the dose curve; as a rule, active = well fitted cell-killing curve with a large enough effect; inconclusive = small, poorly fitted or top-dose-only effect, or effect the other way; inactive = flat fitted curve, though single readings scatter.
% is scaled to controls: 0 for no effect and ±100 for the full control effect; potency is read from the fitted curve at half-maximal effect.

One assay concerns CAOV3. The experiment in a line: Primary qHTS to identify gynecologic anti-cancer compounds using libraries of approved drugs and bioactive compounds (AID 1345084). Also: nearly all actives have a fitted effect of over 55% in size. Particulars: Gynecologic cancer cell panel viability, ATPlite luminescence, 48 h; series mostly up to 57.5 µM; activity change, negative = cytotoxicity: at the top concentration. The essentials: (§1)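 Five-point cytotoxicity, 48 h drug exposure at 37 C, 5% CO2, on cells seeded 16 h beforehand. ATP content read by ATPlite luminescence.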
On the technique in general: Quantitative high-throughput screening tests each substance at several concentrations.
With `COCCOCCOc1ccc(C2=N[C@@](C)(C(=O)O)CS2)c(O)c1`, the “activity change, negative = cytotoxicity” value is -10.9%. For `C=C(C)C(=O)O[C@H]1[C@H]2C(=C)C(=O)O[C@@H]2C[C@@H](C)/C=C\C(=O)[C@](C)(O)[C@@H]1OC(C)=O`, the Potency is 8.91 µM (active).

Consider `CC(=O)C1=C(O)C2c3c[nH]c4cccc(c34)CC2C(C)(C)N(C)C1=O` (configuration not stated), for which the “activity change, negative = cytotoxicity” value was 14.8%.

Take `CC(C)N(CCCNC(=O)Nc1ccc(C(C)(C)C)cc1)C[C@H]1O[C@@H](n2cc(Br)c3c(N)ncnc32)[C@H](O)[C@@H]1O`: the “activity change, negative = cytotoxicity” value was -18%. For `O=[N+]([O-])c1ccc(-[n+]2nc(-c3ccccc3)nn2-c2ccc(I)cc2)cc1`, the Potency was 11.2 µM (active). In the case of `CC1CCCC(SCC(O)C(=O)O)CC(=O)c2c(O)cc(O)cc2CC(=O)O1` (configuration not stated), the “activity change, negative = cytotoxicity” value is -22.8% [at 25.3 µM]. On the same count and under the same terms, with `COc1ccccc1NC(=O)Nc1ccc2ccccc2c1` the figure was -28.7%.

With `CN1CCN(C(=O)c2ccc(Nc3nccc(-c4cccs4)n3)cc2Cl)CC1`, the “activity change, negative = cytotoxicity” value is -7.82%. Still for that read-out and setting: for `Cn1cc(-c2cnc3ccc4ccc(CS(=O)(=O)NCc5ccccn5)cc4c(=O)c3c2)cn1` the value was -25.3%. Same read-out and setting: for `C=C(C)[C@@H]1CC[C@]2(C(=O)O)CC[C@]3(C)C(CCC4[C@@]5(C)C[C@@H](O)[C@H](O)C(C)(C)C5CC[C@]43C)C12` (some centres not stated) the value was -7% [at 25.3 µM]; for `CCS(=O)(=O)N(Cc1cccnc1)c1cccc(-c2ccc(C#N)cc2)c1`, 0.0416%; for `O=C(NNc1ccccc1)c1ccncc1`, 15.7%. Turning to `C=C1[C@@H](C)[C@H]2[C@H](Cc3c[nH]c4ccccc34)NC(=O)[C@]23C(=O)/C=C/C(=O)[C@H](O)/C(C)=C\[C@@H](C)C/C=C/[C@H]3[C@@H]1O`, the “activity change, negative = cytotoxicity” value was -27.4% [at 25.3 µM].

In the case of `CC1CCC(n2c3cnccc3c3cnc(Nc4ccc5c(n4)CCN(C(=O)CO)C5)nc32)CC1` (configuration not stated), the “activity change, negative = cytotoxicity” value was -2.22%.

For the compound `C=CC(=O)Nc1cc(Nc2nccc(-c3cn(C)c4ccccc34)n2)c(OC)cc1N(C)CCN(C)C`, the Potency was 35.5 µM (active).

With `COc1cc2ncnc(Nc3ccc(Oc4ccccc4)cc3)c2cc1OC`, the Potency is 31.6 µM (active).

For the next assay, the system named is CASKI. The description is as above. As to conditions: Gynecologic cancer cell panel viability, ATPlite luminescence, 48 h; series mostly up to 57.5 µM; activity change, negative = cytotoxicity: at the top concentration. A digest of the protocol: as §1
Take `Oc1ccc(Nc2nc(-c3ccc(Cl)cc3)cs2)cc1`: the “activity change, negative = cytotoxicity” value was 2.07%.

On to `Nc1ncnc2c1ncn2[C@@H]1O[C@H](CO)C[C@H]1O`, for which the “activity change, negative = cytotoxicity” value is -35.2%. Still for that read-out and setting: for `OCC(Cc1ccccc1)Nc1nc(Oc2ccc3c(c2)CCC3)nc2c1ncn2Cc1ccc(-c2ccccc2)cc1` (configuration not stated) the value was -5.43%. The same measure, in the same setting: for `Cc1cc2nc(NCCCO)n(CC(=O)c3cc(C(C)(C)C)c(O)c(C(C)(C)C)c3)c2cc1C` the value was -5.38%. On the same count and under the same terms, for `CC1(C)CC23[C@@H]4CC(=O)[C@@H]2COC(=O)[C@@H]3CC[C@H]41` the value was 0.941%. On to `CC[C@H](CO)Nc1nc(Nc2cccc(-c3ccccn3)c2)c2ncn(C(C)C)c2n1`, for which the “activity change, negative = cytotoxicity” value was -20.5%. The same measure, in the same setting: with `Cc1ccccc1C(=O)Nc1ccc(C(=O)N2CCC[C@@H](O)c3cc(Cl)ccc32)c(C)c1` the figure was -21.7%. Still for that read-out and setting: with `CC1CCN(C(c2ccc(F)cc2)c2ccc(C(C)C(=O)O)cc2-c2ccc(C(F)(F)F)cc2)CC1` (configuration not stated) the figure was 11.8%; with `O=C(NC(NC(=S)Nc1ccc(F)c([N+](=O)[O-])c1)C(Cl)(Cl)Cl)C(c1ccccc1)c1ccccc1` (configuration not stated), -4.56% [at 25.3 µM].

Regarding `COc1ccc(CNC(=O)Nc2ncc([N+](=O)[O-])s2)cc1`, the “activity change, negative = cytotoxicity” value is -4.87%. The same measure, in the same setting: with `OCC(CO)(CO)NCC(O)Cn1c2ccc(Cl)cc2c2cc(Cl)ccc21` (configuration not stated) the figure was -22.3%; with `COCCOCCOc1ccc(C2=N[C@@](C)(C(=O)O)CS2)c(O)c1`, -21.7%. As to `CC(C)N(CCCNC(=O)Nc1ccc(C(C)(C)C)cc1)C[C@H]1O[C@@H](n2cc(Br)c3c(N)ncnc32)[C@H](O)[C@@H]1O`, the “activity change, negative = cytotoxicity” value was -1.47%. `O=C(c1ccc(F)c(F)c1Nc1ccc(I)cc1F)N1CC(O)(C2CCCCN2)C1` (configuration not stated): the Potency is 28.2 µM (active). As for `O=[N+]([O-])c1ccc(-[n+]2nc(-c3ccccc3)nn2-c2ccc(I)cc2)cc1`, the “activity change, negative = cytotoxicity” value was -11.4%. The same measure, in the same setting: with `CN1CCN(C(=O)c2ccc(Nc3nccc(-c4cccs4)n3)cc2Cl)CC1` the figure was -2.94%; with `Cn1cc(-c2cnc3ccc4ccc(CS(=O)(=O)NCc5ccccn5)cc4c(=O)c3c2)cn1`, -4.06%; with `C=C1[C@@H](C2=CC(=O)OC2)CC[C@@]2(O)[C@@H]1CC1[C@H]2CC[C@@H]2C[C@@H](O[C@H]3O[C@@H](C)[C@@H](O[C@@H]4O[C@H](CO[C@@H]5O[C@H](CO)[C@@H](O)[C@H](O)[C@H]5O)[C@@H](O)[C@H](O)[C@H]4O)[C@H](OC)[C@H]3O)CC[C@]12C` (some centres not stated), -6.72% [at 11.6 µM].

Regarding `C=C(C)[C@@H]1CC[C@]2(C(=O)O)CC[C@]3(C)C(CCC4[C@@]5(C)C[C@@H](O)[C@H](O)C(C)(C)C5CC[C@]43C)C12` (some centres not stated), the “activity change, negative = cytotoxicity” value is -2.4% [at 25.3 µM]. Still for that read-out and setting: with `CCS(=O)(=O)N(Cc1cccnc1)c1cccc(-c2ccc(C#N)cc2)c1` the figure was 15.3%; with `O=C(NNc1ccccc1)c1ccncc1`, -1.52%; with `C=C1[C@@H](C)[C@H]2[C@H](Cc3c[nH]c4ccccc34)NC(=O)[C@]23C(=O)/C=C/C(=O)[C@H](O)/C(C)=C\[C@@H](C)C/C=C/[C@H]3[C@@H]1O`, -21.2% [at 25.3 µM]. As for `CC(C)(C)c1ccc(CNC(=S)NCc2ccc(NS(C)(=O)=O)c(F)c2)cc1`, the “activity change, negative = cytotoxicity” value is -23.1%. Turning to `CNCc1ccc(C)c(NC(=O)c2ccc(Nc3nc(-c4ccccc4)c4ccccc4n3)cc2)c1`, the “activity change, negative = cytotoxicity” value is -1.77%.

For `CC1CCC(n2c3cnccc3c3cnc(Nc4ccc5c(n4)CCN(C(=O)CO)C5)nc32)CC1` (configuration not stated), the “activity change, negative = cytotoxicity” value was 9.02%. For the compound `C=CC(=O)Nc1cc(Nc2nccc(-c3cn(C)c4ccccc34)n2)c(OC)cc1N(C)CCN(C)C`, the Potency is 14.1 µM (active).
